Measurements reported in paper PMC7862700, “An all-to-all approach to the identification of sequence-specific readers for epigenetic DNA modifications on cytosine”.

Assays:
Assay in all cases: DAPPL (digital affinity profiling via proximity ligation, sequencing); 10 mM Tris-HCl pH 7.5, 50 mM NaCl, 1 mM DTT, 4% glycerol, room temperature, 30 min; GST-TFs on glutathione beads, 16-mer random dsDNA library, 0.1% formaldehyde crosslink after washing; high values mean tight binding
FEV = target: T1, FEV (Homo sapiens, UniProt Q99581 1-238); details: protein: recombinant; tags: N-terminal GST; dsDNA, one strand shown
T1 sequence: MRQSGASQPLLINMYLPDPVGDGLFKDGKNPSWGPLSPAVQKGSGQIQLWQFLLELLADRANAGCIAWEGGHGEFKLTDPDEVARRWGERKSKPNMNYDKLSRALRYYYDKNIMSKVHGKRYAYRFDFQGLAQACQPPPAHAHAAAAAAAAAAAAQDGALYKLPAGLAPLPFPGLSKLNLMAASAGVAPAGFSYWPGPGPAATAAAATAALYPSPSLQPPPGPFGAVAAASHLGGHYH
Method in brief: (§1)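 Human transcription factors carrying a GST fusion were produced in yeast, bound to glutathione beads, tagged with DNA barcodes and pooled together with a tag-only sample. Each pool was held with 200 nmole of a random double-stranded 16-mer DNA library in Tris/NaCl/DTT/glycerol buffer for 30 min at room temperature, then washed, crosslinked in 0.1% formaldehyde, proximity-ligated with BsaI/T4 ligase (1 h, 37 °C), PCR-amplified and sequenced on an Illumina NextSeq500. Binding signal is the read frequency of each hexamer for a given factor divided by its frequency in the tag-only sample.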

ETV5 = ETV5 (Homo sapiens, UniProt P41161 1-510); details: protein: recombinant; tags: N-terminal GST; dsDNA, one strand shown
Sequence of ETV5 (P41161 whole entry): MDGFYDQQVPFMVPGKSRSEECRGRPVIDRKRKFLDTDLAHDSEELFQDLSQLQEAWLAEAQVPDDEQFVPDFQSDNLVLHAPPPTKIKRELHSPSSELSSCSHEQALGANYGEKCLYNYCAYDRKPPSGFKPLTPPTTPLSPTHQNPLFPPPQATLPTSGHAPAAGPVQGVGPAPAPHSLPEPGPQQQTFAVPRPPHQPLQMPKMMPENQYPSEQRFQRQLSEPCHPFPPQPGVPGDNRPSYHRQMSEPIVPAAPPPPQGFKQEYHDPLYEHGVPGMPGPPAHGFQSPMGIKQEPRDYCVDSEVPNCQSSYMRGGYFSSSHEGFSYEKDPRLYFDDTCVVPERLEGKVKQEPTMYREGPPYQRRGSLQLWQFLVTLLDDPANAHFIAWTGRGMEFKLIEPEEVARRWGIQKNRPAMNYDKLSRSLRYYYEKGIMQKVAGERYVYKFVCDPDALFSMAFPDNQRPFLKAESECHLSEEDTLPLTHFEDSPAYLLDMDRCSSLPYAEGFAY
Method in brief: as §1

HSF1 = HSF1 (Homo sapiens, UniProt Q00613 1-529); details: protein: recombinant; tags: N-terminal GST; chain copies: 3; dsDNA, one strand shown
Sequence of HSF1 (Q00613 whole entry): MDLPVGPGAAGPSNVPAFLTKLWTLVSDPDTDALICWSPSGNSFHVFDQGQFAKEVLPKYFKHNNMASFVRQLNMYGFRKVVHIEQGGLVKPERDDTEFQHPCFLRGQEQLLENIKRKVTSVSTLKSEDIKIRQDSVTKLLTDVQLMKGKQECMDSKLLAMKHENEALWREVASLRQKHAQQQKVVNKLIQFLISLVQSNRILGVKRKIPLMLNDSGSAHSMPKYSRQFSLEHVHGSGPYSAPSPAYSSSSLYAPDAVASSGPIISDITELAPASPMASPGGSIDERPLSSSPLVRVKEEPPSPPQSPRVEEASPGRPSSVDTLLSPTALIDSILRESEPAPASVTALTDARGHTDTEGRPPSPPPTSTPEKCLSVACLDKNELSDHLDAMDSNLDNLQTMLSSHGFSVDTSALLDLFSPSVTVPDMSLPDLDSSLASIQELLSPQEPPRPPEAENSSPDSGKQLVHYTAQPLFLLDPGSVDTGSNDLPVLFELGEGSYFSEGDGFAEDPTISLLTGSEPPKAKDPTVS
Method in brief: as §1

ELF4 = ELF4 (Homo sapiens, UniProt Q99607 1-663); details: protein: recombinant; tags: N-terminal GST; dsDNA, one strand shown
Sequence of ELF4 (Q99607 whole entry): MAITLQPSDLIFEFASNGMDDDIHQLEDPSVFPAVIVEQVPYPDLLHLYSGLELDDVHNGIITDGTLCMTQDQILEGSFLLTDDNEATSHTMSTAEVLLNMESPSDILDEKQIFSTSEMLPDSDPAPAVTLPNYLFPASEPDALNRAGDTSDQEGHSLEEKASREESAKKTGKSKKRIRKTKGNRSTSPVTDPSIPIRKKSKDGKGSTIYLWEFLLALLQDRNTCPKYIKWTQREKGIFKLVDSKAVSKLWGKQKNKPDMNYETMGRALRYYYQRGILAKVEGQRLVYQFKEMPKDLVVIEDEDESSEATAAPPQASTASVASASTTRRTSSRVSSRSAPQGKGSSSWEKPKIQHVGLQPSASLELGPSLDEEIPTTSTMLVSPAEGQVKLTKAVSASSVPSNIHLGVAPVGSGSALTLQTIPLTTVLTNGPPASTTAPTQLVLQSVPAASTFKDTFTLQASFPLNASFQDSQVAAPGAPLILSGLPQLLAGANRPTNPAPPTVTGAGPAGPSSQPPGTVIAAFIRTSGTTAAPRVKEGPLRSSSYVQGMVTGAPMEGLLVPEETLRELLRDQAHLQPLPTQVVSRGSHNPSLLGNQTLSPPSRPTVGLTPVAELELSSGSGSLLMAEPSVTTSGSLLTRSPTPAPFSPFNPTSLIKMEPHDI
Method in brief: as §1

ELK4 = target: T2, ELK4 (Homo sapiens, UniProt P28324-2 1-405); details: protein: recombinant; tags: N-terminal GST; dsDNA, one strand shown
T2 sequence: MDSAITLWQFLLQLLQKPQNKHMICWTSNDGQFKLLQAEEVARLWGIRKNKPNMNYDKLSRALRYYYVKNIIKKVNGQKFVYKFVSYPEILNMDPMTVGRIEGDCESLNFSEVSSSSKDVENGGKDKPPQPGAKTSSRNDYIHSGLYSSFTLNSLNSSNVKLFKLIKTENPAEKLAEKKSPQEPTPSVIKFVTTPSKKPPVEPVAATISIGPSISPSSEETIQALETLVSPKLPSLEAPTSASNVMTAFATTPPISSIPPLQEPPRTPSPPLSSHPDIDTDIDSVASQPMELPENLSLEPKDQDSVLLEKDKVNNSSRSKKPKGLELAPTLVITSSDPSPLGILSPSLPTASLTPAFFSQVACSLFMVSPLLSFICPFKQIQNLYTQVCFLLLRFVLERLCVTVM
Method in brief: as §1

ETV2 = target: T3, ETV2 (Homo sapiens, UniProt O00321 1-342); details: protein: recombinant; tags: N-terminal GST; dsDNA, one strand shown
T3 sequence: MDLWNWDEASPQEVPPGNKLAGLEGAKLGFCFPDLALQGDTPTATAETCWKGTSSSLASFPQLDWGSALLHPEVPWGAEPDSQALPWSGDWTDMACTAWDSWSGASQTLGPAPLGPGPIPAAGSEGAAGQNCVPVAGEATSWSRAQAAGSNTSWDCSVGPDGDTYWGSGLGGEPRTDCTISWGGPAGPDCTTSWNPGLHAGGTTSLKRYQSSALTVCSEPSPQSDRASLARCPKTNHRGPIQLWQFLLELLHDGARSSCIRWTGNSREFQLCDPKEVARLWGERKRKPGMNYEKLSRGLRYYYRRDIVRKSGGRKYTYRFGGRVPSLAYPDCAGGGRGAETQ
Method in brief: as §1

ELF3 = target: T4, ELF3 (Homo sapiens, UniProt P78545 1-371); details: protein: recombinant; tags: N-terminal GST; dsDNA, one strand shown
T4 sequence: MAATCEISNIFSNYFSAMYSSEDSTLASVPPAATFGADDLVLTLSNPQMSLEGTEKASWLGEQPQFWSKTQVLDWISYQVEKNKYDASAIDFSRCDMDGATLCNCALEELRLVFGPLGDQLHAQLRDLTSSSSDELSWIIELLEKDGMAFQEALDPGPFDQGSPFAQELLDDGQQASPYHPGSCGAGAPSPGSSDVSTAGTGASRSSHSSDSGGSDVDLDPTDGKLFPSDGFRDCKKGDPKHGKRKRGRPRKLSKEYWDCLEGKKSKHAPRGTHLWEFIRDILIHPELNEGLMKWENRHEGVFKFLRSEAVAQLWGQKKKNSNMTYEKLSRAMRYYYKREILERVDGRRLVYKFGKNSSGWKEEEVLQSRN
Method in brief: as §1

ETV1 = ETV1 (Homo sapiens, UniProt P50549 1-477); details: protein: recombinant; tags: N-terminal GST; dsDNA, one strand shown
Sequence of ETV1 (P50549 whole entry): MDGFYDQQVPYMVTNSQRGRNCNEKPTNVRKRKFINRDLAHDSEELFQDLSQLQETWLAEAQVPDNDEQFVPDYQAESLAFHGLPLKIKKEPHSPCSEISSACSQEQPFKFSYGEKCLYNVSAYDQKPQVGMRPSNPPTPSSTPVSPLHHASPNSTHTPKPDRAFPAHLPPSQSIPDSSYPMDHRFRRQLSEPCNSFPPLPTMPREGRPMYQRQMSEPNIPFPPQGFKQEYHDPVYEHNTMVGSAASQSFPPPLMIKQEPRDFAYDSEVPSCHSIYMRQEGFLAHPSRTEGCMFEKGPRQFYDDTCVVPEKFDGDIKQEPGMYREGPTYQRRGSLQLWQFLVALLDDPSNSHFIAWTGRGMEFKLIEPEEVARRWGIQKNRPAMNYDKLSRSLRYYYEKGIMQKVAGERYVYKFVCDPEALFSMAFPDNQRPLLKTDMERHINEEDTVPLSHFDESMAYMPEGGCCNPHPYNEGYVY
Method in brief: as §1

CRX = CRX (Homo sapiens, UniProt O43186 1-299); details: protein: recombinant; tags: N-terminal GST; dsDNA, one strand shown
Sequence of CRX (O43186 whole entry): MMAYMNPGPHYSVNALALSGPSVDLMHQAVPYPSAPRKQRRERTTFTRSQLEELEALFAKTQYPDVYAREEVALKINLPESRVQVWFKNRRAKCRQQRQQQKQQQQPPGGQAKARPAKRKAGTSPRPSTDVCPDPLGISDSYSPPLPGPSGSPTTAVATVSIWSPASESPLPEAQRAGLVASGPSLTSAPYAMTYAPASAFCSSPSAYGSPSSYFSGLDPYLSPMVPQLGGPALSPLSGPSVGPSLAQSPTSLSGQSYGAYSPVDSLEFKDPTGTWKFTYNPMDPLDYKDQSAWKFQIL
Method in brief: as §1

Sequence	binding signal (FEV)	binding signal (ETV5)	binding signal (HSF1)	binding signal (ELF4)	binding signal (ELK4)	binding signal (ETV2)	binding signal (ELF3)	binding signal (ETV1)	binding signal (CRX)
CGTTCA	1.25 fold enrichment (6-mer frequency, TF over GST control)	1.16 fold enrichment (6-mer frequency, TF over GST control)	1.03 fold enrichment (6-mer frequency, TF over GST control)	1.17 fold enrichment (6-mer frequency, TF over GST control)	1.14 fold enrichment (6-mer frequency, TF over GST control)	1.19 fold enrichment (6-mer frequency, TF over GST control)	1.13 fold enrichment (6-mer frequency, TF over GST control)	1.18 fold enrichment (6-mer frequency, TF over GST control)	
AGATAA	1.01 fold enrichment (6-mer frequency, TF over GST control)	1.01 fold enrichment (6-mer frequency, TF over GST control)	1.68 fold enrichment (6-mer frequency, TF over GST control)	1.09 fold enrichment (6-mer frequency, TF over GST control)	1.08 fold enrichment (6-mer frequency, TF over GST control)	1.17 fold enrichment (6-mer frequency, TF over GST control)		1.04 fold enrichment (6-mer frequency, TF over GST control)	2 fold enrichment (6-mer frequency, TF over GST control)
ATCGCT	1.06 fold enrichment (6-mer frequency, TF over GST control)	1.07 fold enrichment (6-mer frequency, TF over GST control)	1.08 fold enrichment (6-mer frequency, TF over GST control)	1.15 fold enrichment (6-mer frequency, TF over GST control)	1.06 fold enrichment (6-mer frequency, TF over GST control)		1.05 fold enrichment (6-mer frequency, TF over GST control)	1.08 fold enrichment (6-mer frequency, TF over GST control)	1.19 fold enrichment (6-mer frequency, TF over GST control)
GAACAT	1.01 fold enrichment (6-mer frequency, TF over GST control)	1.12 fold enrichment (6-mer frequency, TF over GST control)	1.81 fold enrichment (6-mer frequency, TF over GST control)	1 fold enrichment (6-mer frequency, TF over GST control)		1.01 fold enrichment (6-mer frequency, TF over GST control)	1.06 fold enrichment (6-mer frequency, TF over GST control)		1.03 fold enrichment (6-mer frequency, TF over GST control)
GGTATA	1.08 fold enrichment (6-mer frequency, TF over GST control)	1.1 fold enrichment (6-mer frequency, TF over GST control)	1.08 fold enrichment (6-mer frequency, TF over GST control)	1.08 fold enrichment (6-mer frequency, TF over GST control)	1.1 fold enrichment (6-mer frequency, TF over GST control)	1.05 fold enrichment (6-mer frequency, TF over GST control)		1.11 fold enrichment (6-mer frequency, TF over GST control)	1.02 fold enrichment (6-mer frequency, TF over GST control)
TGACGA	1.05 fold enrichment (6-mer frequency, TF over GST control)	1.13 fold enrichment (6-mer frequency, TF over GST control)	1.01 fold enrichment (6-mer frequency, TF over GST control)	1.11 fold enrichment (6-mer frequency, TF over GST control)	1.18 fold enrichment (6-mer frequency, TF over GST control)	1.15 fold enrichment (6-mer frequency, TF over GST control)	1.08 fold enrichment (6-mer frequency, TF over GST control)	1.04 fold enrichment (6-mer frequency, TF over GST control)	
TCAAGG	1.08 fold enrichment (6-mer frequency, TF over GST control)	1.03 fold enrichment (6-mer frequency, TF over GST control)	1.04 fold enrichment (6-mer frequency, TF over GST control)	1.01 fold enrichment (6-mer frequency, TF over GST control)	1.07 fold enrichment (6-mer frequency, TF over GST control)	1.19 fold enrichment (6-mer frequency, TF over GST control)		1.12 fold enrichment (6-mer frequency, TF over GST control)	1.09 fold enrichment (6-mer frequency, TF over GST control)
ACAGAT		1 fold enrichment (6-mer frequency, TF over GST control)	1.1 fold enrichment (6-mer frequency, TF over GST control)	1.05 fold enrichment (6-mer frequency, TF over GST control)	1.04 fold enrichment (6-mer frequency, TF over GST control)	1.05 fold enrichment (6-mer frequency, TF over GST control)		1.05 fold enrichment (6-mer frequency, TF over GST control)	1.27 fold enrichment (6-mer frequency, TF over GST control)
GGTAAT	1.09 fold enrichment (6-mer frequency, TF over GST control)	1.13 fold enrichment (6-mer frequency, TF over GST control)	1.27 fold enrichment (6-mer frequency, TF over GST control)	1.08 fold enrichment (6-mer frequency, TF over GST control)	1.21 fold enrichment (6-mer frequency, TF over GST control)		1.17 fold enrichment (6-mer frequency, TF over GST control)	1.19 fold enrichment (6-mer frequency, TF over GST control)	1.76 fold enrichment (6-mer frequency, TF over GST control)
CTGGCC	1.13 fold enrichment (6-mer frequency, TF over GST control)	1.19 fold enrichment (6-mer frequency, TF over GST control)	1.01 fold enrichment (6-mer frequency, TF over GST control)	1.2 fold enrichment (6-mer frequency, TF over GST control)	1.35 fold enrichment (6-mer frequency, TF over GST control)	1.04 fold enrichment (6-mer frequency, TF over GST control)	1 fold enrichment (6-mer frequency, TF over GST control)	1.15 fold enrichment (6-mer frequency, TF over GST control)	
TTGCGC	1.05 fold enrichment (6-mer frequency, TF over GST control)	1.11 fold enrichment (6-mer frequency, TF over GST control)	1.05 fold enrichment (6-mer frequency, TF over GST control)	1.06 fold enrichment (6-mer frequency, TF over GST control)		1.11 fold enrichment (6-mer frequency, TF over GST control)		1.16 fold enrichment (6-mer frequency, TF over GST control)	1.05 fold enrichment (6-mer frequency, TF over GST control)
CGAGTT		1.1 fold enrichment (6-mer frequency, TF over GST control)	1.07 fold enrichment (6-mer frequency, TF over GST control)	1.06 fold enrichment (6-mer frequency, TF over GST control)	1.1 fold enrichment (6-mer frequency, TF over GST control)	1.11 fold enrichment (6-mer frequency, TF over GST control)	1.16 fold enrichment (6-mer frequency, TF over GST control)	1.04 fold enrichment (6-mer frequency, TF over GST control)	
ACATCG	1.01 fold enrichment (6-mer frequency, TF over GST control)	1.04 fold enrichment (6-mer frequency, TF over GST control)	1.01 fold enrichment (6-mer frequency, TF over GST control)	1.09 fold enrichment (6-mer frequency, TF over GST control)	1.13 fold enrichment (6-mer frequency, TF over GST control)		1.04 fold enrichment (6-mer frequency, TF over GST control)		
ACGCCC	1.12 fold enrichment (6-mer frequency, TF over GST control)	1.16 fold enrichment (6-mer frequency, TF over GST control)	1 fold enrichment (6-mer frequency, TF over GST control)	1.2 fold enrichment (6-mer frequency, TF over GST control)	1.18 fold enrichment (6-mer frequency, TF over GST control)	1.05 fold enrichment (6-mer frequency, TF over GST control)	1.06 fold enrichment (6-mer frequency, TF over GST control)	1.16 fold enrichment (6-mer frequency, TF over GST control)	
ACTGTT	1.1 fold enrichment (6-mer frequency, TF over GST control)	1.1 fold enrichment (6-mer frequency, TF over GST control)	1.03 fold enrichment (6-mer frequency, TF over GST control)	1.2 fold enrichment (6-mer frequency, TF over GST control)	1.09 fold enrichment (6-mer frequency, TF over GST control)	1.23 fold enrichment (6-mer frequency, TF over GST control)	1.03 fold enrichment (6-mer frequency, TF over GST control)	1.12 fold enrichment (6-mer frequency, TF over GST control)	
GAATTG	1.11 fold enrichment (6-mer frequency, TF over GST control)	1.18 fold enrichment (6-mer frequency, TF over GST control)	1.06 fold enrichment (6-mer frequency, TF over GST control)	1.11 fold enrichment (6-mer frequency, TF over GST control)	1.04 fold enrichment (6-mer frequency, TF over GST control)		1.17 fold enrichment (6-mer frequency, TF over GST control)	1.15 fold enrichment (6-mer frequency, TF over GST control)	
